Source: PubChem
G9a block: qHTS Assay for Inhibitors of Histone Lysine Methyltransferase G9a | G9a H3K9 monomethylation, AlphaScreen, 2 h | AID 504332, 2011 | Histone-lysine N-methyltransferase EHMT2 (Homo sapiens), Q96KQ7 | 350,000 tested, 8.8% active | Potency, µM (series often up to 102 µM), without a hit: at the top dose activity, negative = inhibition, actives largely listed as inhibitors; further: potency means the concentration at half of the fitted maximal effect; on the % scale 0 is the no-effect control and ±100 the full control effect; nearly all actives have a fitted effect of over 75% in size
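Using a bead-based AlphaScreen, monomethylated H3K9 product from 2 h room-temperature reactions (G9a 20 nM, peptide 500 nM, SAM 20 uM) was detected with 0.5 ug/mL rabbit anti-H3K9me1 antibody.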
BAZ2B block: qHTS Assay for Inhibitors of BAZ2B; Bromodomain adjacent to zinc finger domain protein 2B (Homo sapiens), Q9UIF8; AlphaScreen BAZ2B-H3K14Ac peptide displacement; Potency, µM (series often up to 114 µM), inactives show at the highest dose activity change, negative = inhibition, actives largely listed as inhibitors; 360,000 tested, 4.4% active; AID 504333, 2011; further: potency means the concentration at half of the fitted maximal effect; on the % scale 0 is the no-effect control and ±100 the full control effect; nearly all actives have a fitted effect of over 60% in size
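Inhibition is scored as reduced AlphaScreen emission. The BAZ2B/b-H3(5-23)K14Ac complex (50 nM each) in PBS pH 7.4, 0.01% Tween-20 meets compound (up to 110 uM) for 30 min at RT before bead addition.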
JMJD2A Tudor: qHTS Assay for Inhibitors of JMJD2A-Tudor Domain; AlphaScreen JMJD2A-Tudor / H3K4me3 peptide binding; AID 504339, 2011; Potency, µM (series often up to 114 µM), inactives show at the highest dose activity change, negative = inhibition, hits mostly inhibitors; 390,000 tested, 4.4% active; further: potency means the concentration at half of the fitted maximal effect; on the % scale 0 is the no-effect control and ±100 the full control effect; nearly all actives have a fitted effect of over 50% in size
Target sequence (O75164 whole entry, looked up, the tested form may be a part): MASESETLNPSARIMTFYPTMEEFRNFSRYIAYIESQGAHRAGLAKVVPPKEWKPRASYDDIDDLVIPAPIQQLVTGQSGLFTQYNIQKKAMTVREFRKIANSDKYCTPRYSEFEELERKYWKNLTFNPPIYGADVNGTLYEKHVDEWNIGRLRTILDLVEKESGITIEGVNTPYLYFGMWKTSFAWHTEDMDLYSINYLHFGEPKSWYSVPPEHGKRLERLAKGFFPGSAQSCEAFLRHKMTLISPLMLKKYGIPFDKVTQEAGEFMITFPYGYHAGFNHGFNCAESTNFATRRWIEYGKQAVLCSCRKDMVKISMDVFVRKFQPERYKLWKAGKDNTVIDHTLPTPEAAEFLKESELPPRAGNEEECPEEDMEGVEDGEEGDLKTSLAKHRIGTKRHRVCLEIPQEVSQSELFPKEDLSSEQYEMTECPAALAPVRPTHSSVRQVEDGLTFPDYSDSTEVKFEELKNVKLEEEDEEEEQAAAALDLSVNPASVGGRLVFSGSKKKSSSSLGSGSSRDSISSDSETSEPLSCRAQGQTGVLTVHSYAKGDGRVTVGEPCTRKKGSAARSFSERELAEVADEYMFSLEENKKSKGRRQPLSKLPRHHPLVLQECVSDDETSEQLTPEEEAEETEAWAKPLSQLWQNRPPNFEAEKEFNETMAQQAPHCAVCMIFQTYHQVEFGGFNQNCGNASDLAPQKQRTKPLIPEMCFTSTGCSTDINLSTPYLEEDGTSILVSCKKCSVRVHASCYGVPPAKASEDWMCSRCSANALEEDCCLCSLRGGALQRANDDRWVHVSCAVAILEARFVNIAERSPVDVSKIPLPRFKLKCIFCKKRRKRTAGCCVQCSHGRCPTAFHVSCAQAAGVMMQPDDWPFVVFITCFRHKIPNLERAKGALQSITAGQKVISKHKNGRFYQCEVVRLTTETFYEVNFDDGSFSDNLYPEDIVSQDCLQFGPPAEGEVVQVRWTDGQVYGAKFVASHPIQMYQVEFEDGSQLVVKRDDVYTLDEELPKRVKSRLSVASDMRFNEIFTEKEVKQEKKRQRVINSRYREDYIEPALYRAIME
PI5P4K alpha inh: qHTS for Inhibitors of phosphatidylinositol 5-phosphate 4-kinase (PI5P4K) | Phosphatidylinositol 5-phosphate 4-kinase type-2 alpha (Homo sapiens), P48426 | PI5P4Kalpha enzyme, ADP-Glo luminescence, 60 min; stronger effect = lower value | max response, % | 330,000 tested, 1.2% active; active means max response of -50% or lower; inconclusive means between -30% and -50%; inactive means -30% or higher; further: value at the top dose of about 77 µM; on the % scale 0 is the no-effect control and ±100 the full control effect
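Human PI5P4Kalpha with substrate in 0.038 M HEPES pH 7.4, 0.28 mM EGTA, 0.1% CHAPS, 5% DMSO; reaction started with 5 microM ATP (final), 60 min at room temperature. ADP formed read by ADP-Glo luminescence.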
HP1b binding inh: HTS for Inhibitors of HP1-beta Chromodomain Interactions with Methylated Histone Tails. Chromobox protein homolog 1 (Homo sapiens), P83916. AlphaScreen HP1-beta / biotin-H3K9me3 peptide binding. Potency, µM (series often up to 114 µM), for the others: at the top dose activity change, negative = inhibition, hits mostly inhibitors. 390,000 tested, 0.56% active. AID 540317, 2011; further: potency means the concentration at half of the fitted maximal effect; nearly all actives have a fitted effect of over 70% in size
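Compound inhibition of the preformed complex between 50 nM HP1-beta and 50 nM biotinylated H3K9me3 peptide was read by AlphaScreen. Buffer was PBS pH 7.4 with 0.01% Tween-20. Incubations ran 30 min at room temperature, with 10 ug/mL donor/acceptor beads.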
PLK1 PBD inh: qHTS for Inhibitors of PLK1-PDB (polo-like kinase 1 - polo-box domain): Primary Screen | Plk1 PBD binding of FITC phosphopeptide, fluorescence polarization | Potency, µM, for inactives: max response, negative = inhibition, usual class: inhibitors | 360,000 tested, 2.8% active; further: potency means the concentration at half of the fitted maximal effect; series mostly up to about 57 µM; on the % scale 0 is the no-effect control and ±100 the full control effect; nearly all actives have a fitted effect of over 65% in size
The depositor's hits bear a star; ? = inconclusive; . = no result given; ! = not active in a repeat; [ ] = another dose, or the depositor's remark. Shown are actives, neighbours in structure and some others; about 12% of the full set was active somewhere. Unless noted, the call rests on the fitted dose curve; in most records, active means well fitted curve in the direction sought with a large enough effect; inconclusive means small, poorly fitted or top-dose-only effect, or another doubt; inactive means no such curve, though single readings can be large; an effect the other way counts as inactive or inconclusive.

SMILES	G9a block	BAZ2B block	JMJD2A Tudor	PI5P4K alpha inh	HP1b binding inh	PLK1 PBD inh
S=c1[nH]c2ccccc2[nH]1	13µM*	-12%	?	0	-5%	-17%
Nc1nonc1C(=O)N/N=C/c1ccc([N+](=O)[O-])o1	50µM*	56µM*	?	?	?	0%
CCCCCCOc1ccc(CN2CCN(CC)CC2)cc1	56µM*	?	-31%	.	0%	2%
Cc1ccc(-n2c(O)c(/C=N/c3ncc(Br)cc3Br)c(=O)[nH]c2=O)cc1	9%[59 µM]	?	-14%	0	4%	-12%
Cc1cc(/C=C2/C(=O)NC(=O)N(Cc3ccco3)C2=O)c(C)n1-c1ccccc1	10µM*	?	50µM*	?	71µM*	?
COc1ccc(CC(=O)NC(=S)NNC(=O)COc2c(C)cccc2C)cc1	1.1µM*	8%	16µM*	-22	?	?
Nc1ccc(N=Nc2ccccc2)cc1	45µM*	22µM*	45µM*	11	?	-10%
Cc1o[nH]c(=O)c1C[C@@H](N)C(=O)O	.	.	?	.	12%	.
COc1cc(/C=C/[N+](=O)[O-])ccc1O	6.3µM*	45µM*	?	-20	?	19µM*
COc1cc(Cn2c(=O)oc3ccc(C)cc32)ccc1OC(C)C	13%[59 µM]	22%	-1%[57.1 µM]	1	90%	-10%
Cn1cccc1-c1cccnc1	6%[59 µM]	.	.	.	.	.
O=C1NC(=O)N(Cc2ccco2)C(=O)/C1=C/c1ccc(-c2cccc([N+](=O)[O-])c2)o1	3.2µM*	35µM*	14µM*	-80*	?	0.42µM*
COc1ccc([N+](=O)[O-])cc1CSc1ccccn1	.	-31%	-9%	-5	38%	?
Cc1ccc(CC2C(=O)N(C)C(=O)N(C)C2=O)s1	7.9µM*	-3%	-27%	.	8%	27µM*
Cc1ccc(C(=O)c2cn(CC(=O)Nc3ccc(C(C)C)cc3)c3nc(C)ccc3c2=O)cc1	-7%[59 µM]	4%[57.1 µM]	?	.	-2%	.
CN(C)c1nc(-c2ccccc2)[n+](C)s1	3.2µM*	1%	-18%	?	1%	4.7µM*
Cc1ccc(C(O)P(=O)(OCCC(C)C)c2ccc(N(C)C)cc2)cc1 (centres undefined)	7%[2.33 µM]	?	-23%	1	13%	4%
Clc1ccc(N2CCN(Cc3ccccc3Cl)CC2)cc1	25µM*	?	4.5µM*	.	?	2%
CSC(=Nc1ccccc1)c1c(O)n(C)c(=O)n(C)c1=O	?	8%	-26%	.	46%	-12%
CN1CCN(P(=O)(c2ccccc2)c2nc3ccccc3s2)CC1 (centres undefined)	-6%	-3%	-12%	.	28%	?
CC(C)CN1CC2(CCN(C(=O)c3ccncc3)CC2)C1	-2%[12.7 µM]	.	.	.	.	.
CCCCCCC[n+]1ccc(-c2cc[n+](CCCCCCC)cc2)cc1	4.5µM*	79µM*	?	-6	3%	-9%
O=C1CCC(c2ccccc2)(C2CCN(Cc3ccccc3)CC2)C(=O)N1 (centres undefined)	12%[59 µM]	10%	-9%	-2	34%	-8%
CNC(C(=O)c1ccccc1)C(OC)c1cccc([N+](=O)[O-])c1 (centres undefined)	56µM*	-4%	-12%	0	40%	-15%
CCN(CC)Cc1c[nH]c2ccccc12	?	?	-30%	-8	1%	-8%
